# Results as given in PubChem BioAssay (NCI).
# This is part of a sample that, as a whole, favours compounds with a hit. Of some 79,000 tested, about 15% had one in any assay. Unmarked numbers belong to inactive results. Activity calls are given as the source filed them. Rule as the data show it: active = growth inhibition above about 70%; inactive = the rest.
# Experiments:
# [1] = NCI Yeast Anticancer Drug Screen. Data for the rad52 strain (AID 147);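 also: 0% = growth of vehicle-treated control cultures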; conditions: S. cerevisiae rad52 mutant growth inhibition, stronger effect = higher value
# How it was run: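 Growth of repair-deficient yeast cells was compared between compound-treated and vehicle-treated cultures to give percent inhibition.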
# [2] = NCI Yeast Anticancer Drug Screen. Data for the wt1 strain (AID 149);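 also: 0% = growth of vehicle-treated wt1 cultures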; conditions: S. cerevisiae wt1 strain (SPY 50644) growth inhibition, stronger effect = higher value
# How it was run: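 Measured: growth of wt1 yeast under compound versus vehicle treatment, reported as inhibition.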
# [3] = NCI Yeast Anticancer Drug Screen. Data for the rad50EPP+ strain (AID 151);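 also: 0% = growth of vehicle-treated control cultures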; conditions: S. cerevisiae rad50 mutant strain, stronger effect = higher value
# How it was run: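 Measured: growth inhibition of rad50EPP+ yeast. Reference: vehicle-treated controls. Screen uses strains with defined genetic alterations in DNA damage repair or cell cycle control.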
# [4] = NCI Yeast Anticancer Drug Screen. Data for the mgt1 strain (AID 153); conditions: S. cerevisiae mgt1 mutant growth inhibition, stronger effect = higher value
# How it was run: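 Compounds were applied to mgt1 mutant yeast, and growth was then compared against vehicle-treated control cultures to give percent inhibition.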
# [5] = NCI Yeast Anticancer Drug Screen. Data for the rad50 strain (AID 155);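 also: 0% = growth of vehicle-only cultures of the same strain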; conditions: S. cerevisiae rad50 strain growth inhibition, stronger effect = higher value
# How it was run: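 Growth of the mutant yeast was measured after compound exposure and referenced to vehicle-treated cultures.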
# [6] = NCI Yeast Anticancer Drug Screen. Data for the mec2-1 strain (AID 157); conditions: S. cerevisiae mec2-1 strain, stronger effect = higher value
# How it was run: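 Compounds were applied to mec2-1 yeast cells. Their growth was then compared with that of vehicle-treated cultures to give growth inhibition.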
# [7] = NCI Yeast Anticancer Drug Screen. Data for the rad14 strain (AID 159);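 also: 0% = growth of vehicle-treated control cultures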; conditions: S. cerevisiae rad14 strain growth inhibition, stronger effect = higher value
# How it was run: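 Here, inhibition of yeast growth was measured after compound exposure, using a strain with a genetic defect in DNA damage repair and vehicle-treated cultures as the reference.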
# [8] = NCI Yeast Anticancer Drug Screen. Data for the sgs1 mgt1 strain (AID 161);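 also: 0% = growth of cultures given vehicle only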; conditions: S. cerevisiae sgs1 mgt1 strain, stronger effect = higher value
# How it was run: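 Yeast cells carrying a defined DNA-repair defect were exposed to test compounds. Growth inhibition was measured relative to vehicle-treated controls.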
# [9] = NCI Yeast Anticancer Drug Screen. Data for the CLN2oe strain (AID 163);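 also: 0% = growth of vehicle-only control cultures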; conditions: S. cerevisiae CLN2oe strain, stronger effect = higher value
# How it was run: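 Cells of an engineered yeast line with disturbed cell-cycle regulation are treated with compound. Inhibition of growth is then calculated relative to the vehicle-treated reference.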
# [10] = NCI Yeast Anticancer Drug Screen. Data for the cln2 rad14 strain (AID 165);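 also: 0% = growth equal to vehicle treated cultures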; conditions: S. cerevisiae cln2 rad14 strain, stronger effect = higher value
# How it was run: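 Strain: cln2 rad14 yeast, altered in cell cycle control and DNA damage repair. Read-out: growth inhibition vs vehicle.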
# [11] = NCI Yeast Anticancer Drug Screen. Data for the bub3 strain (AID 167); conditions: S. cerevisiae bub3 mutant strain, stronger effect = higher value
# How it was run: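 Whole-cell yeast assay. The mutant strain was incubated with compounds, and growth inhibition was determined by comparison with vehicle-treated cells.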
# [12] = NCI Yeast Anticancer Drug Screen. Data for the wt2 strain (AID 169);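 also: 0% = growth of vehicle-treated yeast cultures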; conditions: S. cerevisiae wt2 strain growth inhibition, stronger effect = higher value
# How it was run: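 Growth of compound-treated yeast is measured and expressed as inhibition relative to vehicle-only controls.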
# [13] = NCI Yeast Anticancer Drug Screen. Data for the mlh1 strain (AID 171);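 also: 0% = growth of vehicle-treated control cultures of the same strain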; conditions: S. cerevisiae mlh1 strain growth inhibition, stronger effect = higher value
# How it was run: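 Test agents were incubated with yeast bearing a defined DNA damage repair or cell cycle control alteration; values are growth inhibition normalised to vehicle-treated cultures.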
# [14] = NCI Yeast Anticancer Drug Screen. Data for the sgs1 strain (AID 173);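 also: 0% = growth of vehicle-only control cultures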; conditions: S. cerevisiae sgs1 mutant, stronger effect = higher value
# How it was run: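 Strain with an altered DNA repair or cell cycle pathway exposed to compound. Growth then measured. Value = inhibition versus vehicle control.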
# [15] = NCI Yeast Anticancer Drug Screen. Data for the mlh1 rad18 strain (AID 175); conditions: S. cerevisiae mlh1 rad18 strain growth inhibition, stronger effect = higher value
# How it was run: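 A repair-deficient yeast strain is exposed to test compound, and growth is scored relative to vehicle-treated controls.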
# [16] = NCI Yeast Anticancer Drug Screen. Data for the rad18 strain (AID 177); conditions: S. cerevisiae rad18 mutant growth inhibition, stronger effect = higher value
# How it was run: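 DNA-repair-defective yeast; compound treatment; growth inhibition scored against vehicle.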
# [17] = at 5.0 µM (retest, dose inferred, filed as 0.5)
# [18] = at 50.0 µM (retest, dose inferred, filed as 5.0)
smiles,measurement,setting,value
OCC1OC(OCC(O)C(O)C(O)C(/C=N/Nc2ccccc2)=N/Nc2ccccc2)C(O)C(O)C1O (stereo not drawn),growth inhibition,[1]; at 1.2 µM,2%
same,growth inhibition,[1]; at 3.7 µM,9%
same,growth inhibition,[1]; at 11.0 µM,16%
same,growth inhibition,[1]; at 33.0 µM,18%
same,growth inhibition,[1]; at 100.0 µM,45%
same,growth inhibition,[2]; at 1.2 µM,4%
same,growth inhibition,[2]; at 3.7 µM,17%
same,growth inhibition,[2]; at 11.0 µM,21%
same,growth inhibition,[2]; at 33.0 µM,24%
same,growth inhibition,[2]; at 100.0 µM,28%
same,growth inhibition,[3]; at 1.2 µM,9%
same,growth inhibition,[3]; at 3.7 µM,30%
same,growth inhibition,[3]; at 11.0 µM,38%
same,growth inhibition,[3]; at 33.0 µM,40%
same,growth inhibition,[3]; at 100.0 µM,37%
same,growth inhibition,[4]; at 1.2 µM,3%
same,growth inhibition,[4]; at 3.7 µM,12%
same,growth inhibition,[4]; at 11.0 µM,11%
same,growth inhibition,[4]; at 33.0 µM,11%
same,growth inhibition,[4]; at 100.0 µM,5%
same,growth inhibition,[5]; at 1.2 µM,-5%
same,growth inhibition,[5]; at 3.7 µM,13%
same,growth inhibition,[5]; [17],15%
same,growth inhibition,[5]; at 11.0 µM,29%
same,growth inhibition,[5]; at 33.0 µM,32%
same,growth inhibition,[5]; [18],22%
same,growth inhibition,[5]; at 50.0 µM,99.2% (active)
same,growth inhibition,[5]; at 100.0 µM,55%
same,growth inhibition,[6]; at 1.2 µM,-2%
same,growth inhibition,[6]; at 3.7 µM,16%
same,growth inhibition,[6]; [17],1%
same,growth inhibition,[6]; at 11.0 µM,20%
same,growth inhibition,[6]; at 33.0 µM,31%
same,growth inhibition,[6]; [18],13%
same,growth inhibition,[6]; at 50.0 µM,99.5% (active)
same,growth inhibition,[6]; at 100.0 µM,68%
same,growth inhibition,[7]; at 1.2 µM,-1%
same,growth inhibition,[7]; at 3.7 µM,1%
same,growth inhibition,[7]; at 11.0 µM,4%
same,growth inhibition,[7]; at 33.0 µM,9%
same,growth inhibition,[7]; at 100.0 µM,28%
same,growth inhibition,[8]; [17],7%
same,growth inhibition,[8]; [18],-2%
same,growth inhibition,[8]; at 50.0 µM,93.3% (active)
same,growth inhibition,[9]; at 1.2 µM,4%
same,growth inhibition,[9]; at 3.7 µM,8%
same,growth inhibition,[9]; at 11.0 µM,10%
same,growth inhibition,[9]; at 33.0 µM,9%
same,growth inhibition,[9]; at 100.0 µM,40%
same,growth inhibition,[10]; [17],7%
same,growth inhibition,[10]; [18],-1%
same,growth inhibition,[10]; at 50.0 µM,99.3% (active)
same,growth inhibition,[11]; at 1.2 µM,2%
same,growth inhibition,[11]; at 3.7 µM,9%
same,growth inhibition,[11]; [17],12%
same,growth inhibition,[11]; at 11.0 µM,10%
same,growth inhibition,[11]; at 33.0 µM,12%
same,growth inhibition,[11]; [18],41%
same,growth inhibition,[11]; at 50.0 µM,99.2% (active)
same,growth inhibition,[11]; at 100.0 µM,47%
same,growth inhibition,[12]; at 1.2 µM,1%
same,growth inhibition,[12]; at 3.7 µM,7%
same,growth inhibition,[12]; at 11.0 µM,20%
same,growth inhibition,[12]; at 33.0 µM,17%
same,growth inhibition,[12]; at 100.0 µM,17%
same,growth inhibition,[13]; at 1.2 µM,-2%
same,growth inhibition,[13]; at 3.7 µM,4%
same,growth inhibition,[13]; at 11.0 µM,8%
same,growth inhibition,[13]; at 33.0 µM,11%
same,growth inhibition,[13]; at 100.0 µM,30%
same,growth inhibition,[14]; at 1.2 µM,3%
same,growth inhibition,[14]; at 3.7 µM,13%
same,growth inhibition,[14]; at 11.0 µM,16%
same,growth inhibition,[14]; at 33.0 µM,19%
same,growth inhibition,[14]; at 100.0 µM,35%
same,growth inhibition,[15]; [17],18%
same,growth inhibition,[15]; [18],31%
same,growth inhibition,[15]; at 50.0 µM,99.4% (active)
same,growth inhibition,[16]; at 1.2 µM,7%
same,growth inhibition,[16]; at 3.7 µM,25%
same,growth inhibition,[16]; at 11.0 µM,30%
same,growth inhibition,[16]; at 33.0 µM,39%
same,growth inhibition,[16]; at 100.0 µM,81% (active)
Clc1cccc(C(Nc2nncs2)Nc2nncs2)c1Cl,growth inhibition,[1]; at 1.2 µM,-1%
same,growth inhibition,[1]; at 3.7 µM,2%
same,growth inhibition,[1]; at 11.0 µM,9%
same,growth inhibition,[1]; at 33.0 µM,28%
same,growth inhibition,[1]; at 100.0 µM,70% (active)
same,growth inhibition,[2]; at 1.2 µM,-2%
same,growth inhibition,[2]; at 3.7 µM,-1%
same,growth inhibition,[2]; at 11.0 µM,0%
same,growth inhibition,[2]; at 33.0 µM,11%
same,growth inhibition,[2]; at 100.0 µM,34%
same,growth inhibition,[3]; at 1.2 µM,-1%
same,growth inhibition,[3]; at 3.7 µM,4%
same,growth inhibition,[3]; at 11.0 µM,14%
same,growth inhibition,[3]; at 33.0 µM,47%
same,growth inhibition,[3]; at 100.0 µM,92% (active)
same,growth inhibition,[4]; at 1.2 µM,0%
same,growth inhibition,[4]; at 3.7 µM,0%
same,growth inhibition,[4]; at 11.0 µM,0%
same,growth inhibition,[4]; at 33.0 µM,12%
same,growth inhibition,[4]; at 100.0 µM,49%
same,growth inhibition,[5]; at 1.2 µM,4%
same,growth inhibition,[5]; at 3.7 µM,48%
same,growth inhibition,[5]; [17],0%
same,growth inhibition,[5]; at 11.0 µM,22%
same,growth inhibition,[5]; at 33.0 µM,42%
same,growth inhibition,[5]; [18],37%
same,growth inhibition,[5]; at 50.0 µM,51.1%
same,growth inhibition,[5]; at 100.0 µM,83% (active)
same,growth inhibition,[6]; at 1.2 µM,-1%
same,growth inhibition,[6]; at 3.7 µM,4%
